# High-throughput results deposited in PubChem BioAssay by National Center for Advancing Translational Sciences (NCATS).
# Pf growth 48h: Primary qHTS for delayed death inhibitors of the malarial parasite plastid, 48 hour incubation; actives 5.9% (n = 310,000); P. falciparum luciferase growth in erythrocytes, 48 h; Potency, µM (series often up to 28.7 µM), for the others: top-dose activity change, negative = inhibition, usual class: inhibitors; further: potency means the concentration at half of the fitted maximal effect; on the % scale 0 is the no-effect control and ±100 the full control effect
#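 Erythrocytes infected with P. falciparum carrying an integrated firefly luciferase reporter (2% hematocrit, 0.1% parasitemia final) were exposed to compounds in RPMI 1640 with 0.5% Albumax at 37 C, 5% CO2. Growth inhibition was scored as reduced luminescence.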
# CHX counter: Cycloheximide Counterscreen for Small Molecule Inhibitors of Shiga Toxin | cell reporter, cycloheximide protein synthesis inhibition counterscreen | max response, % | AID 2314, 2010 | actives 12% (n = 300,000); in the data active means max response mostly above about 13%, no sharp cut-off; inactive means mostly below about 14%; further: read at 38.3 µM for the half of the compounds with a filed dose; 0% is about no effect
# Shiga inhibitor: A qHTS for Small Molecule Inhibitors of Shiga Toxin; Vero cells, Shiga toxin protein synthesis inhibition reporter; actives 9.2% (n = 290,000); inhibition, % at 38.7 µM; AID 2315, 2010; in the data active means inhibition mostly above about 28%, no sharp cut-off; inactive means mostly below about 43%; further: 0% is about no effect
# Pf growth 96h: Primary qHTS for delayed death inhibitors of the malarial parasite plastid, 96 hour incubation. Potency, µM (series often up to 28.7 µM), without a hit: at the highest dose activity change, negative = inhibition, usual class: inhibitors. actives 6.9% (n = 320,000). AID 504834, 2011. P. falciparum luciferase reporter growth, 96 h; further: potency means the concentration at half of the fitted maximal effect; on the % scale 0 is the no-effect control and ±100 the full control effect
#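 Compounds incubated with erythrocytes infected by luciferase-expressing P. falciparum (2% hematocrit, 0.05% parasitemia final) for 96 hours, 37 C in 5% CO2. Growth inhibition scored as decreased luciferase luminescence.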
# The depositor's hits bear a star; i = inactive; u = inconclusive; x = no result given. Shown are actives, neighbours in structure and some others; about 21% of the full set was active somewhere. Unless noted, the call rests on the fitted dose curve; in most records, active means well fitted inhibition curve with a large enough effect; inconclusive means small, poorly fitted or top-dose-only effect, or another doubt; inactive means no such curve, though single readings can be large or run the other way.
SMILES,Pf growth 48h,CHX counter,Shiga inhibitor,Pf growth 96h
CS(=O)(=O)c1nc(S(=O)(=O)c2ccc(Cl)cc2)c(N2CCC3(CC2)OCCO3)s1,-13.1%,-1.5,4.7,2.94µM*
CC(C)(C)c1ccc(OCc2ccc(C(=O)N/N=C/c3ccc(O)c(O)c3)cc2)cc1,u,17.8*,63.9*,u
Nc1ccnn1Cc1ccncc1,11.0%,1.4,-16.8,30.1%
Cc1cnc(NC(=O)COc2ccccc2)s1,145.8%,59.0*,110.2*,235.1%
Cc1cccnc1NC(=S)NC(=O)c1oc2ccccc2c1C,80.4%,39.8*,78.8*,37.2%
CCCCC(=O)Nc1cccc(-c2csc(-c3ccccc3)n2)c1,u,12.3,60.6*,u
Cc1cnc(NC(=O)C2(c3ccccc3)CC2)s1,0.0%,20.0*,74.0*,24.9%
CC(C)(C)c1ccc(Cn2nnc3c(=O)[nH]c(C4CCN(C(=O)Cc5cccs5)CC4)nc32)cc1,5.86µM*,-3.7,-17.0,x
O=C1OC(CC(=O)N(Cc2nnc(-c3ccc(Cl)cc3)o2)C2CC2)c2ccccc21 (stereo not drawn),u,x,x,-22.0%
Cc1ccc(C(=O)Nc2ccc(N3CCN(C)CC3)cc2)cc1,67.5%,34.3*,56.3*,-0.1%
CCCCCCCn1c2c(c(=N)c3c1CCC3)CCCC2,0.294µM*,-2.4,-2.0,6.4%
C=CCSc1nc(C)c(CC(=C)C)c(=O)[nH]1,39.9%,-0.8,-12.1,u
COC(=O)C(O)(c1ccc(NC(=O)c2ccccc2)cc1)C(F)(F)F (stereo not drawn),72.0%,51.1*,103.1*,74.3%
CCOC(=O)C1=C(C)NC2=C(C(=O)CC(c3ccc(OC)c(OC)c3)C2)C1c1ccc(C)o1 (stereo not drawn),1.17µM*,-1.1,-17.2,u
CCn1c(P(C)(=O)O)nc2cc(NC(=O)c3ccccc3Cl)ccc21,3.6%,-4.5,7.7,1.4%
O=C(O)CCC(=O)Nc1ccc2c(c1)Cc1cc(NC(=O)CCC(=O)O)ccc1-2,-11.0%,-4.1,-1.7,63.3%
CSc1nc(N)c(C(=O)Nc2ccc([N+](=O)[O-])cc2)s1,6.4%,32.0*,50.4*,-0.5%
CC1(C(=O)OCC(=O)c2c[nH]c3ccccc23)CC1(Cl)Cl (stereo not drawn),x,53.5*,85.5*,11.0%
CC(C)(C)c1ccc(OCC(=O)N2CCN(c3ncccn3)CC2)cc1,-5.7%,1.9,12.9,31.2%
CN(C(=O)c1ccc2nccnc2c1)C1CCCCC1,46.2%,11.7,43.2,-17.7%
Cc1cc(N2CCOCC2)ccc1/C=C\[N+](=O)[O-],13.6%,-11.2,-13.8,-24.2%
CCOC(=O)CC1(NC(=O)C2CCC(=O)N(C3CC3)C2)CCCCC1 (stereo not drawn),18.0%,1.2,14.1,-20.7%
CCOc1ccc(N=Nc2ccc(O)c3ncccc23)cc1,0.738µM*,-2.1,3.5,-2.6%
O=C(CC1C(=O)NCCN1Cc1cccc(C(F)(F)F)c1)NCCc1cnccn1 (stereo not drawn),33.0%,-3.5,5.2,2.08µM*
O=C(OCC(=O)c1c[nH]c2ccccc12)C1=COCCO1,-17.9%,37.5*,74.4*,56.3%
SMILES,Pf growth 48h,CHX counter,Shiga inhibitor,Pf growth 96h
CCc1cccc(Nc2cc(C)nc3nc(C)nn23)c1,5.22µM*,-0.7,17.3,8.28µM*
Cc1cc(C)n(-c2nc(NCC(C)O)c3c4c(sc3n2)COC(C)(C)C4)n1 (stereo not drawn),u,-3.4,-5.1,u
Cc1nc2nc(NC(=O)c3ccco3)nn2c(C)c1Cl,117.0%,9.2,43.1*,-17.8%
C=C(C)CN(CC)C(=O)CC1C(=O)NCCN1C (stereo not drawn),11.2%,-0.7,-19.2,5.0%
CN(C)S(=O)(=O)c1cccc(NC(=O)Cc2ccc(-c3ccccc3)cc2)c1,1.7%,0.6,-23.0,u
Cc1ccc(S(=O)(=O)N2CCC(C(=O)OCC(=O)NC(C)c3ccc(F)cc3)CC2)cc1C (stereo not drawn),-23.2%,x,x,14.2%
CC(C)(C)C1CCC(=NNC(=O)C(=O)NCc2ccco2)CC1 (stereo not drawn),9.5%,1.4,-16.8,12.5%
N=c1oc2c3c4c(cc2cc1C(=O)Nc1ccccc1)CCCN4CCC3,x,22.5*,27.9,13.1µM*
CCC1CCCCN1C(=S)NC(=O)c1cccc([N+](=O)[O-])c1 (stereo not drawn),u,-2.6,29.8,u
CCOC(=O)C1=C(COC(=O)CCOc2ccccc2C)NC(=O)NC1C (stereo not drawn),1.5%,x,x,27.4%
Cc1ccc(NC(=O)Cn2nnc(C(=O)NCc3cccs3)c2N)cc1Cl,37.3%,11.4,38.0,9.28µM*
CN(C(=O)COC(=O)c1cccc(F)c1)c1ccccc1,22.9%,12.6*,14.2,17.8%
COC(=O)/C=C/c1ccsc1NC(C)=O,-9.8%,-1.9,-3.8,19.8%
CC(C)Nc1nc(Oc2ccc(Cl)cc2Cl)cc(C(F)(F)F)n1,-16.4%,3.6,-4.8,44.9%
CCCC(=O)NCc1ccncc1,2.3%,-3.2,-6.9,18.6%
CCCOc1ccc(C(=O)CCC(=O)NNC(=O)c2cccs2)cc1,13.5%,x,x,23.2%
COc1ccc(OC)c(CC(=O)N2CCc3cc(OC)c(OC)cc3C2)c1,5.9%,2.8,-3.7,-8.5%
O=C(CSc1nc2ccccc2o1)N/N=C/c1ccco1,133.6%,21.3*,50.1*,134.3%
C(=N\c1nccs1)/c1cccnc1,-3.3%,-4.0,18.6,u
CC(C)N(Cc1ccccc1)C(=O)CCc1ccccc1,-11.9%,-0.8,3.9,18.3%
COC(=O)C1CCN(c2ccc(Cl)nn2)CC1,1.47µM*,13.8,26.5,u
O=C(Nc1ccccc1N1CCOCC1)c1ccc(F)c(S(=O)(=O)N2CCOCC2)c1,u,x,x,2.08µM*
COc1cc(C#N)ccc1OCC(=O)NCc1cccs1,133.6%,14.9*,52.8,21.9%
COCCn1nnnc1C(c1cc2cc(C)cc(C)c2[nH]c1=O)N1CCN(c2ccccc2F)CC1 (stereo not drawn),11.7µM*,-2.2,0.5,u
Cc1ccc(NC(=O)Cc2ccc(-c3ccccc3)cc2)nc1,0.9%,-2.6,50.2,24.2%
SMILES,Pf growth 48h,CHX counter,Shiga inhibitor,Pf growth 96h
COc1ccccc1N1CCN(C(=O)/C=C/c2ccco2)CC1,3.6%,28.0*,37.1*,-19.5%
COc1ccc2nc(NCc3cccnc3)sc2c1,16.2%,21.9*,49.3*,u
O=S(=O)(c1ccc(Cl)cc1)c1snnc1-c1ccccc1,x,1.5,-12.5,u
Cc1nnc(NC(=O)CSc2nnc(-c3ccccc3)n2C)s1,u,-4.6,2.5,2.2%
COc1ccc2ccc(O)c(CN(C)CC(=O)Nc3ccccc3C(F)(F)F)c2c1,11.7µM*,-4.1,16.5,u
CNC(=O)COC(=O)C1CCN(S(=O)(=O)c2ccc3c(c2)OCCO3)CC1,-6.6%,x,x,-24.4%
COc1ccc(-n2nnnc2SCC(=O)Nc2ccc(OC)cc2OC)cc1,0.0%,0.7,-7.7,0.0%
CC(=O)c1cccc(N(C(=O)CNC(=O)c2ccco2)C(C(=O)NCC2CCCO2)c2ccccc2)c1 (stereo not drawn),-5.6%,-0.9,6.8,25.4%
COC(=O)CC1C(=O)NCCN1Cc1cn(-c2ccc(C)cc2)nc1-c1cccc(C)c1 (stereo not drawn),u,19.9*,45.5*,10.4µM*
CCC1=C(c2ccc(C)cc2)S(=O)(=O)N=C1N1CCC(C(=O)NCCCN2CCCCC2)CC1,-11.1%,-3.4,8.7,-1.8%
CCCCNC(=O)Nc1ccccc1Br,15.5%,18.1,13.0,-1.9%
N/C(CCS(=O)(=O)c1ccc(Cl)cc1)=N\OC(=O)c1ccccc1C(F)(F)F,3.7µM*,1.5,-4.3,9.28µM*
